Measured values published in PubChem BioAssay AID488832 (National Center for Advancing Translational Sciences (NCATS), 2010).
Inconclusive results are not listed. Activity calls are given as the source filed them. Calls follow the shape of the dose curve; as a rule, active = well fitted activation curve with a large enough effect; inconclusive = small, poorly fitted or top-dose-only effect; inactive = no such curve, though single readings can be large or run the other way.

Test: Confirmation Concentration-Response Assay for Enhancers of SMN2 Splice Variant Expression for Further Probe SAR
Details: HEK293 SMN2 exon7-luciferase splicing reporter, luminescence, 30-36 h; series mostly up to 46.1 µM; activity, positive = activation: at the top concentration
Text: NIH Chemical Genomics Center [NCGC] NIH Molecular Libraries Probe Production centers Network [MLPCN] MLPCN Grant: R03 MH084179-01 Assay Submitter (PI): Elliot Androphy NCGC Assay Overview: Spinal muscular atrophy (SMA) is caused by insufficient levels of the survival motor neuron protein SMN. The SMN locus on chromosome 5q13 contains two inverted copies of SMN called SMN1 and SMN2 which are 99% identical at the amino acid level. SMN1 is a fully functional protein and SMN2 skips exon 7 90% of the time. Skipping of exon 7 produces non-functional protein product. 10% of the SMN2 protein includes exon 7 and is fully functional. In the SMA disease state, mutations in the SMN1 locus are the cause of the disease state. Because only 10% of SMN2 is of the fully functional form, it is not sufficient to overcome the deficiency produced by the loss of the SMN1 product. A therapy that either increase the amount of SMN2 product made or to increase the inclusion of exon 7 has been proposed for the treatment of SMA. We have designed an assay to identify small molecules that can increase the amount of functional SMN2 product by appending a luciferase reporter gene after the native SMN2 gene, such that inclusion of exon 7 in the expressed product places the luciferase sequence in frame, thus generating functional luciferase enzyme.
NCGC Assay Protocol Summary: This screen utilizes a luciferase reporter gene assay, combining the promoter with the major portion of the native SMN2 cDNA (exons 1 -7, intron 8 , exon 8 fused to luciferase) stably expressed in HEK293 cells. Compounds that increase luciferase signal presumably enhance expression of the functional SMN2 splice variant. Passaging media contained DMEM w/ glutamax (+phenol red) 10% FCS, 1x pen/strep, 200 ug/ml hygro, 1x sodium pyruvate. Assay media contained DMEM w/ glutamax (-phenol red) 10% FCS, 1x pen strep, 1x pyruvate Sequence, Parameter, Value, Description (1) Cells, 5 uL, 2000 cells/well, 1536 TC treated White solid bottom plate (2) Time, 10-12 hours, 37C 5% CO2 (3) Compound, 23 nl, MLSMR Library (4) Control Compound, 23 nL, Sodium butyrate st 4.5mM (final) conc (5) Time, 30-36 hours, 37C 5% CO2 (6) Reagent, 3 ul, One Glo (TM) from Promega (7) Time, 5-15 minutes, Room temp (8) Detector, Viewlux: luminescent read, 60 second integration, high speed 2x binning Keywords: Spinal muscular atrophy, SMA, SMN2, high throughput screening, MLSMR, MLPCN, NIH Roadmap, qHTS and NCGC

Potency, active:
CN(C)c1cccc(-c2cnc(N3CCC(C(N)=O)CC3)s2)c1 24.4 nM, NC(=O)C1CCN(c2ncc(-c3cccc(N4CCCCC4)c3)s2)CC1 1090 nM, CN(C)c1cccc(-c2ncc(F)c(N3CCC(C(N)=O)CC3)n2)c1 2440 nM, NC(=O)C1CCN(c2ncc(-c3ccc4c(c3)OC(F)(F)O4)s2)CC1 194 nM, NC(=O)C1CCN(c2nnc(-c3ccc4c(c3)OCCCO4)s2)CC1 97.2 nM, CC(=O)N1CCN(c2nc(-c3ccc(Br)cc3)cs2)CC1 2440 nM, CN(C)c1cccc(-c2cc(N3CCC(C(N)=O)CC3)ncn2)c1 4870 nM, NC(=O)C1CCN(c2nc(-c3ccc4c(c3)OCO4)cs2)CC1 1370 nM, NC(=O)C1CCN(c2ncc(-c3cccc(N4CCCC4)c3)s2)CC1 345 nM, NC(=O)C1CCN(c2nc(-c3ccc(N4CCCCC4)nc3)cs2)CC1 3450 nM, c1c[nH]c(C2CCN(c3ncc(-c4ccc5c(c4)OCCCO5)s3)CC2)n1 2180 nM, CN(C)c1cccc(-c2nc(N3CCC(C(N)=O)CC3)ncc2F)c1 345 nM, NC(=O)C1CCN(c2ncc(-c3ccc4c(c3)OCCO4)s2)CC1 86.7 nM, NC(=O)C1CCN(c2ncc(-c3ccc(Cl)cc3)s2)CC1 137 nM, CN(C)c1cccc(-c2ccnc(N3CCC(C(N)=O)CC3)n2)c1 688 nM, COc1ccc(-c2cnc(N3CCC(C(N)=O)CC3)s2)cc1OC 7720 nM, O=C(O)C1CCN(c2ncc(-c3ccc4c(c3)OCCCO4)s2)CC1 8.7 nM, NC(=O)C1CCN(c2nccc(-c3ccc(Br)cc3)n2)CC1 244 nM, NC(=O)C1CCN(c2nccc(-c3ccc4c(c3)OCCO4)n2)CC1 1090 nM, NC(=O)C1CCN(c2ncnc(-c3ccc4c(c3)OCCCO4)n2)CC1 2440 nM, CN(C)c1cccc(-c2nnc(N3CCC(C(N)=O)CC3)s2)c1 218 nM, CCOC(=O)C1CCN(c2ncc(-c3ccc4c(c3)OCCCO4)s2)CC1 27.4 nM, NC(=O)C1CCN(c2nc(-c3ccccc3)cs2)CC1 3070 nM, CCOc1ccc(-c2csc(N3CCC(C(N)=O)CC3)n2)cc1 3070 nM, NC(=O)C1CCN(c2ncc(-c3ccc(Br)cc3)s2)CC1 218 nM, O=C(O)C1CCN(c2nc(-c3ccc(Br)cc3)cs2)CC1 2440 nM, CC(C)Oc1cccc(-c2csc(N3CCC(C(N)=O)CC3)n2)c1 688 nM, CN(C)c1cccc(-c2cnc(N3CCC(c4ncc[nH]4)CC3)s2)c1 3450 nM, NC(=O)C1CCN(c2ncc(-c3ccc4c(c3)OCO4)s2)CC1 48.7 nM, NC(=O)C1CCN(c2nc(-c3ccc4c(c3)OCCCO4)cs2)CC1 487 nM, NC1CCN(c2nc(-c3ccc(Br)cc3)cs2)CC1 1940 nM

activity, positive = activation, inactive:
Nc1nc(N)c2c(OCC3CCN(Cc4ccccc4F)CC3)cccc2n1 -92.9%, O=C(c1ccccc1)N1CCN(c2nc(-c3ccc(Br)cc3)cs2)CC1 -42.8%, CC(C)(C)OC(=O)NC1CCN(c2nc(-c3ccc(Br)cc3)cs2)CC1 -21.7%, Brc1ccc(-c2csc(N3CCNCC3)n2)cc1 -82.8%, O=C(c1ccco1)N1CCN(c2nc(-c3ccc(Br)cc3)cs2)CC1 -35.5%, N#Cc1cccc(-c2csc(N3CCC(C(N)=O)CC3)n2)c1 10.7%, NC(=O)C1CCN(c2nc(-c3cccc4ccccc34)cs2)CC1 -9.52%, CC(=O)NC1CCN(c2nc(-c3ccc(Br)cc3)cs2)CC1 -49.7%, Cc1cnc(N2CCC(C(N)=O)CC2)nc1-c1cccc(N(C)C)c1 7.67%
